This note sets out measurements from PubChem BioAssay.

The structures appear in SMILES notation. A number with no mark means an inactive call. Calls of active or inactive are those of the source. Rule as the data show it: active = inhibition above about 36%; inactive = the rest.

This assay deals with transactivating tegument protein VP16 (Human herpesvirus 1). The assay is described as follows: compounds suppressing VP16-driven luciferase signal – cell-based, luminescence, single concentration, counter-screen for SRC2 inhibitor project (AID 652007). The settings on record: cell-based VP16 transactivation luciferase reporter, at 8.9 µM, hits give high values. On the technique in general: The purpose of a counterscreen is to sort out artefacts and off-target activity.
A word on the inhibition: it is the change of the read-out against control, counted positive when it falls. Turning to `CC(=O)/C(N=Nc1ccc2c(c1)OCCO2)=C(\C)O`, the inhibition is -9.49%.
Consider `Cc1cc(C(=O)COc2cccnc2[N+](=O)[O-])c(C)n1-c1ccccc1`, for which the inhibition is -71.7%.
To `Cc1cc(/C=N/Nc2ncnc(N)c2[N+](=O)[O-])c(C)n1-c1ccccc1` belongs 23.9%; to `c1cc(-c2nnc3sc(C4CCCCC4)nn23)ccn1`, 0.17%.
Consider `COc1ccc(N(C(=O)CCl)C(C(=O)NC2CCCCC2)c2cccnc2)cc1` (stereo unspecified), for which the inhibition is 68.8% (active).
`O=C(Nc1ccc(C(=O)N2CCOCC2)cc1)Nc1cccc(C(F)(F)F)c1`: the inhibition is -0.39%.
Regarding `CCCC(=O)NC(c1ccc(Cl)cc1Cl)c1ccc2cccnc2c1O` (stereo unspecified), the inhibition is 0.83%.
Take `CC(/C=C1\SC(=O)N(CCCC(=O)O)C1=O)=C\c1ccccc1`: the inhibition is 90.3% (active).
With `CN(C)c1ccc(C(=S)Nc2ccccc2)cc1`, the inhibition was -5.11%.
To `Cc1ccc(C(=O)CN2C(=O)c3ccccc3S2(=O)=O)cc1` belongs 65% (active).
In the case of `CC(=O)Nc1nc(-c2ccc3c(c2)CC(C)N3C(=O)C2CC2)c(C)s1` (stereo unspecified), the inhibition is -4.55%.
With `CN(C)C(=O)c1cccc(-c2cnc3sc(NCc4ccc5c(c4)OCO5)nn23)c1`, the inhibition is 8.86%.
Consider `Cc1ccc(/C=C2\SC(=S)N(CCCC(=O)NNC(=O)c3ccccc3O)C2=O)cc1`, for which the inhibition was 92.8% (active).
`COc1ccc(-n2c(C)c([N+](=O)[O-])c3ccc(O)c(CN4CCCCC4)c32)cc1`: the inhibition is 4.57%.
Take `c1ccc(CCc2nn3c(-c4ccncc4)nnc3s2)cc1`: the inhibition is 1.28%.
Turning to `OCCN(CCO)CC(O)COc1ccc(C23CC4CC(CC(C4)C2)C3)cc1` (stereo unspecified), the inhibition was 61.9% (active).
